# Measured values taken from PubChem BioAssay AID1345083 (National Center for Advancing Translational Sciences (NCATS), 2018).
# Hit rate of the full screen: of about 94,000 compounds, about 6,200 (6.6%) were called active. About 31% were inconclusive and are not listed. Calls come from the whole dose curve; as a rule, active = well fitted inhibition curve with a large enough effect; inconclusive = small, poorly fitted or top-dose-only effect; inactive = flat fitted curve, though single readings scatter. Shown is part of a subset that was picked to be rich in actives.
# Assay: Cytotoxic Profiling in HEK 293 Cell Line of Diverse Libraries Using Quantitative High-Throughput Screening; note: nearly all actives have a fitted effect of over 60% in size
# Conditions: HEK 293 viability, ATP luminescence (CellTiter-Glo), 48-72 h; series mostly up to 115 µM; activity change, negative = cytotoxicity: at the top concentration
# Method in brief: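 250 HEK 293 cells/well; compound by pintool; incubated 48 or 72 hr at 37 degree Celsius; CellTiter-Glo added, 10 min RT, luminescence imaged.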
# % is set by controls: 0 for no effect and ±100 for the full control effect; potency is the fitted concentration of half-maximal effect.
Structure (SMILES),Potency,"activity change, negative = cytotoxicity",outcome
O=[S+]([O-])(c1cccs1)N1CCN(c2nccc(Nc3ccccc3F)n2)CC1,35.5 µM (active),–,–
O=C(c1ccoc1)N1CCCN(C(=O)C2COc3ccccc3C2)CC1 (stereo unspecified),–,-24.8% (inactive),–
O=C(c1ccc(Cl)cc1Cl)N1CCC(c2nnc3n2C(C(=O)N2CCN(c4ncccn4)CC2)CC3)CC1 (stereo unspecified),–,–,inactive
COc1ccc(NC(=O)[C@@H]2C[C@@H](c3ccc(F)cc3)N(CCOc3ccccc3)C2)cn1,39.8 µM (active),–,–
COCc1cccc(C(=O)N2CC[C@@](C)(O)[C@@H](O)C2)n1,–,-0.59% (inactive),–
CNC(=O)C1CCCCN1Cc1ccc(-c2cccs2)cc1 (stereo unspecified),28.2 µM (active),–,–
O=C(CCC1CCN(C(=O)c2ccccc2F)CC1)Nc1cccc(Cl)c1,12.6 µM (active),–,–
O=C(c1ccc(F)cc1)N1CCN(C(=O)c2nc3cccnc3n(C3CCCC3)c2=O)CC1,–,-11.6% (inactive),–
CCC(=O)N1CCC(c2nc(C3CCOCC3)no2)C1 (stereo unspecified),–,8.65% (inactive),–
COc1ccc(-n2nc(C)c([C@H]3C=C[C@@H](OC(=O)Nc4cccc(F)c4)C3)c2C)cc1,20 µM (active),–,–
CCC(C)NC(=O)C1(c2ccc(NS(C)(=O)=O)cc2)CCCCC1 (stereo unspecified),–,-8.9% (inactive),–
O=C1NC2(CCN(C(=O)c3ccccc3)C2)COc2ccccc21 (stereo unspecified),100 µM (active),–,–
Cc1noc(C)c1[S+](=O)([O-])N1CCCC(c2nnc3n2C(C(=O)O)CC3)C1 (stereo unspecified),inactive,–,–
COCCOCc1nc(C2CCCCN2C(=O)Nc2ccc(F)cc2F)no1 (stereo unspecified),–,0.297% (inactive),–
COCCNC(=O)C(C)[C@@H]1CC[C@@]2(C)CC[C@H](NC(=O)c3ccccc3)[C@@H](C)[C@@H]2[C@H]1O (stereo partly specified),–,-10.3% [at 172 µM] (inactive),–
COc1ccc(CC(=O)NC2CCCc3c2[nH]c2ccccc32)cc1 (stereo unspecified),35.5 µM (active),–,–
COc1cccc(CN2CC[C@@](C)(O)[C@H](N3CCCC3)C2)c1,–,-1.62% (inactive),–
COc1ccc(CNC(=O)c2ccc3c(c2)N(C)C2CCCCN2C3=O)c(OC)c1 (stereo unspecified),–,1.55% (inactive),–
CC(=O)NC1CN(c2ccnc3ccnn23)C1,–,-10.6% [at 172 µM] (inactive),–
O=C(Nc1cccc(F)c1)N1CCCC(CN2CCOCC2)CC1 (stereo unspecified),–,-4.63% (inactive),–
COc1cccc(-c2cn(C3CCN(C(=O)c4ccc(Cl)cc4)CC3)c(=O)[nH]2)c1,–,-23.2% (inactive),–
CC(=O)N1CCC2(CC1)CN(C(=O)Cc1cccc(Cl)c1)CCO2,–,0.172% (inactive),–
CCCN(CC1CCOC1)S(=O)(=O)c1ccc(C(F)(F)F)cc1 (stereo unspecified),–,-23.3% (inactive),–
CCc1nc(-c2c3n(c(=O)n(CC(=O)Nc4ccc(C)cc4)c2=O)CCCCC3)no1,–,–,inactive
COCC(=O)N1CCN(C(=O)c2cccc(-c3ccc(OC)nn3)c2)CC1,–,–,inactive
COc1ccc(OCC2CN(Cc3cccc(F)c3)[S+](=O)([O-])c3cccnc3O2)cc1 (stereo unspecified),28.2 µM (active),–,–

Structure (SMILES),Potency,"activity change, negative = cytotoxicity",outcome
CN(Cc1ccccc1)C(=O)C[C@@H]1CCNC[C@@H]1Cc1cc(-c2ccc(C(C)(C)C)cc2)on1,14.1 µM (active),–,–
CSc1cccc(CN(C)C(=O)CC2COCCN2)c1 (stereo unspecified),–,-17.4% (inactive),–
CN(C)CC1(O)CCC2(CCN(C(=O)c3ccc4ccccc4n3)CC2)CC1,–,-3.02% (inactive),–
CN(C)CC(=O)N1CC[C@H]2COC(=O)N2c2ccccc2C1,–,-3.61% [at 172 µM] (inactive),–
Cc1cccc(Cl)c1NC(=O)Cn1c(C)cc2nc3n(c(=O)c21)CCCCC3,–,–,inactive
Cc1noc(-c2ccccc2OC2CCN(C(=O)c3cnccc3C)C2)n1 (stereo unspecified),–,-0.104% (inactive),–
O=C(c1cccnc1)N1CCC(c2nnc(Cn3cccn3)n2C2CC2)CC1,–,–,inactive
O=C(c1c(OCC2CC2)cc(=O)n2c1CCOCC2)N1CCCCCC1,–,-9.09% (inactive),–
Nc1nc(C2CC(NC(=O)CCc3nc4ccc(F)cc4[nH]3)C2)cc(=O)[nH]1 (stereo unspecified),–,-11.3% (inactive),–
COc1ccc(C(=O)N2CCc3n[nH]c(=O)n3CC2)cc1F,–,-2.48% (inactive),–
COc1ccc(OC)c(NC(=O)C2CCN(c3cc(C(F)(F)F)ncn3)CC2)c1,–,-13.9% (inactive),–
Cc1oc(-c2cccc(Cl)c2)nc1CN1CCCC(C(N)=O)C1 (stereo unspecified),–,-17.1% (inactive),–
COc1ccccc1CNC(=O)c1nn(CC2CC2)c2c1CNCC2,–,-11% (inactive),–
CCNC(=O)c1cccnc1OC1CCN(C(=O)CC2CCCC2)C1 (stereo unspecified),–,–,inactive
COc1ccc(CC(=O)N2CCC3(CC2)CC(O)CCO3)cc1OC (stereo unspecified),–,-5.09% (inactive),–
N#Cc1ccc(-c2nc(C(=O)NC3CCCCCC3)no2)cc1,–,5.1% (inactive),–
Cc1cc(C)cc(-c2ccc(CN3CCCC(NC(=O)c4ccccc4)C3)cc2)c1 (stereo unspecified),28.2 µM (active),–,–
CC(=O)N1CCN(C(=O)C2(Cn3cccn3)CC2)CC(O)C1 (stereo unspecified),–,-1.42% (inactive),–
COc1ccc(CNC(=O)N2CCC3(CC2)CC(OCC2CC2)CCO3)cc1 (stereo unspecified),–,–,inactive
Cc1csc(CCNC(=O)C[C@H]2NC(=O)c3ccccc3NC2=O)n1,–,-0.645% (inactive),–
CCCNC(=O)N(C1CCOCC1)C1CCN(S(=O)(=O)c2ccc(F)cc2)CC1,–,14.9% (inactive),–
Cn1cnc(S(=O)(=O)N2CCC(c3noc(-c4ccccc4)n3)C2)c1 (stereo unspecified),–,-20.7% (inactive),–
COc1ccc(CN2C[C@H](O)C[C@H]2c2nc(-c3ccc4c(c3)OCO4)no2)c(OC)c1OC,–,-15.4% (inactive),–
COc1ccc(CC(=O)NC2CCN(Cc3ccc(-c4ccccc4OC)cc3)C2)cc1 (stereo unspecified),39.8 µM (active),–,–
CCOc1ccc(CC(=O)N2CCC(Cc3nc(-c4cnccn4)no3)CC2)cc1,–,-18.9% (inactive),–
Cc1ccc(S(=O)(=O)N2CC[C@H](c3nnc(-c4ccccc4)o3)C2)cc1,–,-21.2% [at 172 µM] (inactive),–

Structure (SMILES),Potency,"activity change, negative = cytotoxicity",outcome
Cn1ncc2c(C(=O)NCC(F)(F)F)cc(-c3ccc(C(F)(F)F)cc3)nc21,–,0.478% (inactive),–
OC1(CN2CCC(CCn3cccn3)CC2)CNCCOC1 (stereo unspecified),–,–,inactive
COCC1CCCCN1c1ccc(C(=O)NCCCc2ccccn2)cn1 (stereo unspecified),–,–,inactive
C=CCCCC(=O)Nc1ccc(NC(=O)C(C)(C)C)c(OC)c1,–,-9.37% (inactive),–
CCC(CC)N1CCN(C(=O)c2ccc3c(c2)N(S(C)(=O)=O)CC3)CC1,–,-6.68% (inactive),–
CC1(C)[C@H](Cc2cc(-c3ccccc3)on2)C[C@@H]1NCC1CC1,100 µM (active),–,–
COc1ccc(C2(C(=O)N3CCC4(CC3)NCCc3c4[nH]c4ccccc34)CC2)cc1,35.5 µM (active),–,–
N[C@@H]1CCN(Cc2cccc(Oc3ccc(F)cc3)c2)C[C@H]1O,79.4 µM (active),–,–
O=C(NCCCn1cccn1)C1CCCCc2nnc(-c3ccccc3)n21 (stereo unspecified),–,-10.7% (inactive),–
O=C(c1cccs1)C1CCCN(C(=O)COc2ccc(F)cc2F)C1 (stereo unspecified),–,-46.5% (inactive),–
CN1C(=O)[C@H]2CN(Cc3ccccc3Cl)C[C@H]2C1=O,–,-5.39% (inactive),–
CCCN1C(=O)C(CC(=O)NC2CCCC2)Sc2ncccc21 (stereo unspecified),–,9.1% (inactive),–
O=C(C1CCN([S+](=O)([O-])c2cccs2)CC1)N1CCC(c2nc3ncccc3[nH]2)CC1,–,-26% (inactive),–
Cc1ccc(OCC(=O)NCc2cccnc2N2CCOCC2)cc1,–,-16.7% (inactive),–
COc1ccc2nc([C@H]3CCN(Cc4ccc(NC(C)=O)cc4)C3)[nH]c2c1,–,-26.9% [at 172 µM] (inactive),–
COc1ccc(N2C(=O)CSC23CCN(C(=O)c2ccc(C)cc2)CC3)cc1,–,-82.5% (inactive),–
CCN(C1CCOCC1)C1CN(C(=O)C2CCC2)C1,–,-1.75% (inactive),–
COc1ccc(-c2ccc3ncn(Cc4ccccc4)c(=O)c3n2)cc1OC,–,-29% [at 172 µM] (inactive),–
O=C(CCn1ccn2nc3c(c2c1=O)CCCC3)Nc1ccc(Cl)c(C(F)(F)F)c1,44.7 µM (active),–,–
O=C(NC1CC1)c1ccc(CC2CCN(C(=O)c3ccccn3)CC2)cc1,–,-25.9% (inactive),–
CCC(=O)N1CCC2(CC1)CC(N1CCN(CC(C)C)CC1)CCO2 (stereo unspecified),–,-2.2% (inactive),–
CN(Cc1cccn1C)Cc1ccnn1C,100 µM (active),–,–
COc1ccc(CN2CCC3(CC2)COc2ccccc2CN3)cc1,–,3.7% (inactive),–
COC(=O)[C@@H]1Cc2ncn(Cc3ccc(Cl)cc3)c2CN1S(=O)(=O)c1ccc(C(C)=O)cc1,–,-1.59% (inactive),–
CCN(C(=O)CCC(=O)N1CCc2c(c(-c3nncn3CC)nn2C)C1)c1ccccc1,–,-5.93% (inactive),–
COc1ccccc1C(=O)N1CCC(n2cnnc2C2CC2)CC1,–,-2.05% (inactive),–

Structure (SMILES),Potency,"activity change, negative = cytotoxicity",outcome
CCOC(=O)C1(Cc2ccc(F)cc2F)CCCN(Cc2cccc(OC)c2O)C1 (stereo unspecified),39.8 µM (active),–,–
CC(C)(Oc1nn(Cc2cccc(Cl)c2)c2ccccc12)C(=O)Nc1cccnc1,35.5 µM (active),–,–
C[C@H]1[C@@H]2[C@H]3OC(=O)[C@@H](C)[C@@H]3CC[C@@]2(C)CC[C@@H]1NC(=O)Cc1ccccc1,100 µM (active),–,–
COc1ccc(CC2CCOC3(CCN(C(=O)NCC(C)C)CC3)C2)cc1 (stereo unspecified),39.8 µM (active),–,–
COc1ccc(-c2noc(CN3CCCC(C(=O)c4cccnc4)C3)n2)c(OC)c1OC (stereo unspecified),–,-24.8% (inactive),–
CN(C)C(=O)c1cccnc1OC1CCN(S(=O)(=O)c2ccc(F)c(F)c2)C1 (stereo unspecified),–,–,inactive
CC(C)CNC(=O)c1nc2sccn2c1-c1ccncc1,–,–,inactive [at 172 µM]
Cc1cc(=O)n(CC(=O)N2C[C@H](CO)C[C@H](CN(C)C)C2)nc1C,–,–,inactive
O=C(c1cccc(F)c1)N1CCCC(c2nccn2Cc2cscn2)C1 (stereo unspecified),–,-9.43% (inactive),–
Cc1nc(-c2ccccc2OC2CN(S(=O)(=O)c3cn(C)cn3)C2)no1,–,–,inactive
CNC(=O)CN(C)C(=O)[C@@H]1CN(c2ncccn2)C[C@H]1COC,–,-1.47% (inactive),–
O=C(NC1CC1)c1ccc(CC2CCN(C(=O)C3CCOC3)CC2)cc1 (stereo unspecified),–,-11.7% (inactive),–
O=C1CC(c2ccccc2)N(C(=O)C2CC2)CCCN(C(=O)Cc2cccc(F)c2)CCN1 (stereo unspecified),–,2.27% (inactive),–
COc1ccc(-c2ccc3c(n2)CN(CCOc2ccccc2)C(=O)CO3)cc1F,79.4 µM (active),–,–
O=C(NCc1ccc2c(c1)OCO2)C1CN(C2CCCCC2)C(=O)N1 (stereo unspecified),–,-24.3% [at 172 µM] (inactive),–
Cc1ncc(C(=O)N2CCCC(c3cc(N4CCOCC4)nc(C)n3)C2)cn1 (stereo unspecified),–,-4.68% (inactive),–
Cc1cccc(N2Cc3c(NCCCOC(C)C)ncnc3N(C)CC2=O)c1,–,-4.64% (inactive),–
Cc1ccc(S(=O)(=O)N2CCCC(CCC(=O)N(C)C)C2)cc1 (stereo unspecified),–,-7.42% (inactive),–
COc1ccc(CN2CCC[C@H]2c2nc(-c3ccc(N(C)C)nc3)no2)c(O)c1,–,-5.35% [at 172 µM] (inactive),–
CCOc1ccc(C(=O)N2CCC(n3cc(-c4nc(C)no4)nn3)C2)cc1 (stereo unspecified),–,2.35% (inactive),–
O=C1CCN(C(=O)C2COc3ccccc3O2)CCOCCN1 (stereo unspecified),–,-13.6% (inactive),–
COc1ccc(CCNC(=O)c2nnn3cc(-c4ccccc4)[nH]c(=O)c23)cc1OC,–,–,inactive
O=C(NCc1cnn(Cc2ccccc2)c1)c1ccc2oc(-c3cccc(F)c3)nc2c1,7.08 µM (active),–,–
